Where “and” joins values, the source holds several entries; their conditions need not be identical. Equal entries are not always repeated. Results filed as inconclusive are left out. A structure can be active in one record and inactive in another. Calls of active or inactive are those of the source. Unless noted, the call rests on the fitted dose curve; in most records, active means well fitted curve in the direction sought with a large enough effect in the repeat runs; inconclusive means weak or mixed curves; inactive means no such curve, though single readings can be large; an effect the other way counts as inactive or inconclusive.

Experiment [1] can be described thus: qHTS assay to identify small molecule antagonists of the vitamin D receptor (VDR) signaling pathway - cell viability counter screen (AID 743225). Further: nearly all actives have a fitted effect of over 50% in size. The essentials:
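HEK293T VDR-bla; cpd + 1a,25-(OH)2D3 3 nM final, 16 h 37C/5% CO2; B/G FRET substrate 2 h RT; then CellTiter-Glo 30 min RT, luminescence.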
(In general: In qHTS, concentration-response curves come from the screen itself.)

Experiment [2] can be described thus: qHTS assay to identify small molecule agonists of the NFkB signaling pathway (AID 1159509; active means well fitted curve in the direction sought with a large enough effect in the signal ratio in the repeat runs, not every such curve was filed as active; the % refers to the signal ratio; further: series mostly up to about 61 µM). The essentials:
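Readout: FRET fluorescence, 405 nm excitation, 460/530 nm emission; beta-lactamase expression disrupts FRET. Cells: ME-180 stably carrying NF-kB-driven bla reporter. Compound exposure 5 hr, 37 C, 5% CO2.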

The nature of experiment [3]: qHTS assay to identify small molecule agonists of the NFkB signaling pathway - cell viability counter screen (AID 1159515; calls by dose curve; further: series mostly up to about 61 µM; nearly all actives have a fitted effect of over 55% in size). The essentials: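 Cells are seeded (2,000 NFkB-bla ME-180 per well), rested overnight, and dosed with DMSO-dissolved compounds for 5 hr at 37 C. Viability is then read by CellTiter-Glo luminescence after 30 min at room temperature.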
Experiment [4] in a line: qHTS assay to identify small molecule agonists of the endoplasmic reticulum stress response signaling pathway (AID 1159516; active means well fitted activation curve with a large enough effect in the signal ratio in the repeat runs, not every such curve was filed as active; the % refers to the signal ratio). The essentials:
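Cells are seeded at 1,500 per well and incubated overnight. Compounds in DMSO are added for 5 hr at 37 C, then beta-lactamase FRET substrate for 2 hr at room temperature, and fluorescence at 460 and 530 nm is measured.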

The nature of experiment [5]: qHTS assay to identify small molecule agonists of the endoplasmic reticulum stress response signaling pathway - cell viability counter screen (AID 1159517; calls by dose curve;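 further: HeLa cells carrying an ER stress response element beta-lactamase reporter; series mostly up to about 61 µM; nearly all actives have a fitted effect of over 50% in size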). The method, boiled down: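 After overnight attachment, ESRE-bla HeLa cells were treated with Tox21 library compounds for 5 hr. CellTiter-Glo luminescence, read 30 min post-addition at room temperature, reported viability.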

Experiment [6] deals with Nuclear receptor ROR-gamma (Homo sapiens) (UniProt P51449). As to the kind of experiment: qHTS assay to identify small molecule antagonists of the retinoid-related orphan receptor gamma (ROR-gamma) signaling pathway (AID 1159521; further: nearly all actives have a fitted effect of over 50% in size; further: potency means the concentration at half of the fitted maximal effect). The method, boiled down: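 Cells were plated, rested 4 h at 37 C, exposed to compounds for 2 h, then given 1 uM final doxycycline hyclate to induce RORγ expression. After 16 h, ONE-Glo luminescence from the ROR response element reporter was measured.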

Experiment [7] in a line: qHTS assay to identify small molecule agonists of the AP-1 signaling pathway - cell viability counter screen (AID 1159525; calls by dose curve; further: nearly all actives have a fitted effect of over 55% in size; further: potency means the concentration at half of the fitted maximal effect). The essentials: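 Intracellular ATP by Cell Titer Glo luminescence (30 min, RT) in the same ME-180 AP-1-bla wells after the 5 h compound exposure at 37 °C. Normalised to tetra n-octyl ammonium bromide and DMSO controls.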
A short description of experiment [8]: qHTS assay to identify small molecule agonists of the AP-1 signaling pathway (AID 1159526; calls by dose curve).
Experiment [9] is described as follows: qHTS assay to identify small molecule agonists of the RXR signaling pathway - cell viability counter screen (AID 1159529). Further: nearly all actives have a fitted effect of over 50% in size. Further: potency means the concentration at half of the fitted maximal effect. The essentials: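 Steps: seed RXR-alpha-UAS-bla HEK 293T cells in assay medium containing 2% charcoal-stripped FBS; incubate 5 hr; add compounds in DMSO; incubate 16 hr at 37 C; after the bla read, add CellTiter-Glo and read luminescence at 30 min.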

The nature of experiment [10]: qHTS assay to identify small molecule antagonists of the retinoic acid receptor (RAR) signaling pathway (AID 1159552; further: nearly all actives have a fitted effect of over 50% in size). The method, boiled down:
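Retinol at 1 uM final stimulated RARE-luciferase expression in C3RL4 cells exposed to test compounds for 6 hr at 37 C. Reduced luminescence, read 30 min after detection reagent, indicated pathway antagonism.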

Experiment [11] is described as follows: qHTS assay to identify small molecule agonists of the retinoic acid receptor (RAR) signaling pathway (AID 1159553). Further: potency means the concentration at half of the fitted maximal effect. The method, boiled down: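 Seed C3RL4 reporter cells at 1,000 per well and incubate overnight at 37 C. Add compounds in DMSO, incubate 6 hr. Add luciferase reagent, wait 30 min at room temperature, read luminescence.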
The nature of experiment [12]: qHTS assay to identify small molecule agonists of the vitamin D receptor (VDR) signaling pathway - cell viability counter screen (AID 743224). The method, boiled down:
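Cells: VDR-bla, 2,000/well, settled 4 h. Treatment: compounds in DMSO, 16 h, 37C/5% CO2. Readout: CellTiter-Glo luminescence after 30 min RT.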

A short description of experiment [13]: qHTS assay to identify small molecule antagonists of the retinoid-related orphan receptor gamma (ROR-gamma) signaling pathway - cell viability counter screen (AID 1159520). Further: nearly all actives have a fitted effect of over 50% in size. The method, boiled down:
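Cytotoxicity was read from cellular ATP (CellTiter-Glo luminescence) after 16 hr at 37 C with 1 uM doxycycline induction. The inducer was added 2 hr after compound transfer to Tet-on ROR gamma CHO cells.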

Experiment [14] can be described thus: qHTS assay to identify small molecule antagonists of the retinoid acid receptor (RAR) signaling pathway - cell viability counter screen (AID 1159551). Further: nearly all actives have a fitted effect of over 35% in size. The essentials: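 Cells (C3RL4) are plated, incubated overnight, dosed with compound in DMSO, then given retinol at 1 uM final. After 6 h at 37 C, CellTiter-Glo is added and luminescence read following 30 min at room temperature.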

For experiment [15], the target named is Retinoic acid receptor RXR-alpha (Homo sapiens) (UniProt P19793). Put plainly: qHTS assay to identify small molecule agonists of the RXR signaling pathway (AID 1159527; calls by dose curve; further: nearly all actives have a fitted effect of over 35% in size). The method, boiled down: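 Cells plated at 2,000/well, rested 5 hr at 37 C, pin-dosed with DMSO compound solutions, incubated 16 hr, then loaded with B/G FRET substrate for 2 hr at RT before dual-emission fluorescence reading.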
Chain of Retinoic acid receptor RXR-alpha (Homo sapiens) (P19793 whole entry, looked up): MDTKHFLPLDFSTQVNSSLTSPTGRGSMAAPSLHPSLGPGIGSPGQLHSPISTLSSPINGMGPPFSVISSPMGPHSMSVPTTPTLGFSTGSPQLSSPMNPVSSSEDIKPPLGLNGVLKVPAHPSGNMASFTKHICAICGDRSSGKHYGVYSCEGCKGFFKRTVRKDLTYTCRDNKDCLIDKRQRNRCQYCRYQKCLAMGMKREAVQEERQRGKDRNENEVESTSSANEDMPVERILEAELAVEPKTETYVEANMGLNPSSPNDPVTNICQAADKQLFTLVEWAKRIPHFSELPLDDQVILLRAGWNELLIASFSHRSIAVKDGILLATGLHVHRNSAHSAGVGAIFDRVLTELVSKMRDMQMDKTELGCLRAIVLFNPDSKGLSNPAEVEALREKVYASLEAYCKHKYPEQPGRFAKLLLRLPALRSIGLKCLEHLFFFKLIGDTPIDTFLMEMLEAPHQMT

Turning to `CN(C)c1ccc(C(=N)c2ccc(N(C)C)cc2)cc1`, the Potency result in experiment [1], in [5], in [7], in experiment [8], in experiment [9] and in [10] was “inactive” in each case. In addition, the compound was classed as inactive in experiment [2], in experiment [3] and in experiment [4]. Also, the Potency in [6] was 21.4 µM (active) and 20.9 µM (active); in experiment [11], 41.6 µM (active).

Regarding `Cc1ccc(C(=O)O)o1`, the Potency result in experiment [12], in [1], in [5], in experiment [13], in [6] and in experiment [8] was “inactive” in each case. Besides, the Potency entry in [9] and in experiment [14] was “inactive” throughout. Moreover, the outcome in [2], in experiment [3] and in [4] was inactive.

For the compound `Clc1cc(Cl)c(Cl)cc1Cl`, the Potency result in [12], in experiment [1], in [5], in experiment [13], in experiment [6] and in experiment [8] was “inactive” in each case. For the same compound, the Potency result in experiment [15], in experiment [9], in experiment [14], in experiment [10] and in experiment [11] was “inactive” each time. Also, the compound was called inactive in experiment [2], in experiment [3] and in experiment [4].

Regarding `Oc1ccc2ccccc2c1`, the Potency entry in experiment [12], in [1], in [5], in experiment [6], in experiment [7] and in [8] was “inactive” each time. Moreover, the Potency entry in [15], in experiment [9], in experiment [14], in [10] and in [11] was “inactive” each time. For the same compound, the compound was classed as inactive in [2], in experiment [3] and in [4].

For `CC(=O)CCc1ccccc1`, the Potency entry in experiment [12], in experiment [1], in experiment [5], in experiment [13], in [6] and in [7] was “inactive” in each case. Also, the Potency entry in [8], in experiment [15], in experiment [9], in experiment [14], in experiment [10] and in [11] was “inactive” each time. Moreover, the outcome in [2], in experiment [3] and in [4] was inactive.

As for `Cc1cc(O)cc(C)c1Cl`, the Potency result in experiment [12], in experiment [1], in experiment [5], in [13], in experiment [6] and in [7] was “inactive” in each case. Moreover, the Potency entry in experiment [8], in experiment [15], in experiment [9], in [14], in [10] and in experiment [11] was “inactive” in each case. The outcome in experiment [2], in experiment [3] and in [4] was inactive.

In the case of `CC1=CC[C@H]2C[C@@H]1C2(C)C`, the Potency result in experiment [12], in experiment [1], in [13], in [6], in experiment [7] and in [8] was “inactive” each time. Besides, the Potency result in experiment [15], in experiment [9], in [14], in [10] and in [11] was “inactive” in each case. For the same compound, the compound was classed as inactive in [2], in experiment [3] and in experiment [4].

Regarding `OC[C@@H](O)[C@@H](O)[C@H](O)[C@@H](O)CO`, the Potency entry in [12], in [1], in experiment [5], in [13], in experiment [6] and in experiment [7] was “inactive” each time. For the same compound, the Potency result in experiment [8], in experiment [15], in experiment [9], in experiment [14], in experiment [10] and in experiment [11] was “inactive” throughout. In addition, the result in [2], in experiment [3] and in [4] was inactive.

Turning to `COCC(=O)O`, the Potency entry in [12], in [1], in experiment [5], in experiment [13], in [6] and in [7] was “inactive” in each case. Further, the Potency result in experiment [8], in experiment [15], in [9], in experiment [14], in experiment [10] and in [11] was “inactive” each time. The compound was called inactive in experiment [2], in [3] and in [4].

Turning to `C/C=C(C)/C=C/C=C(C)C`, the Potency result in experiment [12], in experiment [1], in [5], in experiment [13], in [7] and in experiment [15] was “inactive” in each case. Further, the Potency result in experiment [9] and in experiment [14] was “inactive” each time. Besides, the result in experiment [2], in experiment [3] and in experiment [4] was inactive.

As for `CC(C)n1c(/C=C/[C@@H](O)C[C@@H](O)CC(=O)O)c(-c2ccc(F)cc2)c2ccccc21`, the Potency result in experiment [12], in experiment [1], in experiment [5], in experiment [7], in experiment [8] and in experiment [15] was “inactive” throughout. Also, in [14], the Potency result is “inactive”. Besides, the compound was called inactive in [2], in experiment [3] and in experiment [4]. Also, the Potency in experiment [6] is 486 nM (active) and 168 nM (active).

Consider `CC(C)(N=C=O)c1cccc(C(C)(C)N=C=O)c1`, for which the Potency entry in experiment [12], in [1], in [5], in [13], in experiment [6] and in experiment [7] was “inactive” in each case. In addition, the Potency result in experiment [8], in experiment [15], in [9], in experiment [14], in experiment [10] and in [11] was “inactive” throughout. The compound was called inactive in [2], in experiment [3] and in [4].

Regarding `C=C(C)C(=O)OCCCCCCCCCCCC`, the Potency result in [12], in [1], in [5], in experiment [13], in experiment [6] and in experiment [8] was “inactive” each time. In addition, the Potency result in experiment [15], in experiment [9], in [14], in [10] and in [11] was “inactive” in each case. Also, the call in experiment [2], in experiment [3] and in experiment [4] was inactive.

`COC(=O)c1ccc(C(=O)OC)cc1`: the Potency result in experiment [12], in experiment [1], in experiment [5], in [13], in experiment [8] and in [15] was “inactive” each time. Also, the Potency entry in experiment [14], in experiment [10] and in [11] was “inactive” throughout. Besides, the compound was called inactive in [2] and in experiment [3]. Also, the Potency in [6] was 1.96 µM (active) and inactive; in experiment [7] it was 12.5 µM (active) and inactive; in experiment [9], 15.7 µM (active) and inactive.

Regarding `CC(C)Cc1ccccc1`, the Potency result in experiment [12], in experiment [1], in experiment [5], in experiment [13], in experiment [6] and in [7] was “inactive” each time. Also, the Potency result in experiment [8], in [15], in [9], in [14], in experiment [10] and in experiment [11] was “inactive” each time. Also, the outcome in [2], in [3] and in experiment [4] was inactive.

For `CN(C)c1cccc(O)c1`, the Potency entry in [12], in experiment [1], in [5], in experiment [13], in experiment [7] and in [8] was “inactive” in each case. Further, the Potency result in [15], in experiment [9], in [14] and in [10] was “inactive” in each case. Further, the compound was called inactive in [2], in experiment [3] and in experiment [4]. Moreover, the Potency entry in [11] was “inactive and 34.4 µM (active)”.

For `CC[Si](OC(C)=O)(OC(C)=O)OC(C)=O`, the Potency result in experiment [12], in [1], in experiment [5], in experiment [13], in experiment [6] and in experiment [8] was “inactive” in each case. The Potency entry in experiment [15], in experiment [9] and in experiment [14] was “inactive” each time. Also, the call in [2], in experiment [3] and in experiment [4] was inactive.

Consider `c1ccc2[nH]cnc2c1`, for which the Potency entry in experiment [12], in experiment [1], in experiment [5], in experiment [13], in [6] and in [7] was “inactive” throughout. For the same compound, the Potency entry in experiment [8], in [15], in experiment [9], in experiment [14], in [10] and in experiment [11] was “inactive” in each case. Further, the compound was called inactive in experiment [2], in experiment [3] and in experiment [4].

The record behind these values is PubChem BioAssay (Tox21).
